Screening data from PubChem BioAssay.
This is a sample that favours compounds with a hit; in the whole collection about 21% have one here.
SARS PLP yeast: qHTS of Yeast-based Assay for SARS-CoV PLP | 330,000 compounds, 0.19% hits | S. cerevisiae expressing SARS-CoV PLpro, growth rescue | Potency, µM (highest dose often 32.9 µM), inactives show at the top dose activity, positive = growth rescue, usual class: activators; calls by dose curve; note: potency is the fitted concentration of half-maximal effect; 0% is about no effect; nearly all actives have a fitted effect of over 55% in size
CHX counter: Cycloheximide Counterscreen for Small Molecule Inhibitors of Shiga Toxin; max response, %; AID 2314, 2010; cell reporter, cycloheximide protein synthesis inhibition counterscreen; 300,000 compounds, 12% hits; in the data active = max response mostly above about 13%, no sharp cut-off; inactive = mostly below about 14%; note: read at 38.3 µM for the half of the compounds with a filed dose; 0% is about no effect
NS1 function inh: qHTS Assay for Inhibitors of Influenza NS1 Protein Function | Potency, µM (series often up to 46.1 µM), for inactives: top-dose activity, positive = more growth | 270,000 compounds, 0.4% hits | AID 2326, 2010; calls by dose curve; note: potency is the fitted concentration of half-maximal effect; actives are rising curves; nearly all actives have a fitted effect of over 50% in size
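Growth recovery, yeast-based: influenza A NS1 expressed in S. cerevisiae causes slow growth, and suppressors are detected by OD600. The parent strain without NS1 is used as positive control.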
Pf growth 96h: Primary qHTS for delayed death inhibitors of the malarial parasite plastid, 96 hour incubation | Potency, µM (highest dose often 28.7 µM), without a hit: at the highest dose activity change, negative = inhibition, usual class: inhibitors | P. falciparum luciferase reporter growth, 96 h | 320,000 compounds, 6.9% hits; note: potency is the fitted concentration of half-maximal effect; % is set by controls: 0 for no effect and ±100 for the full control effect
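Luminescence readout: decreased luciferase signal marks inhibited growth of reporter-expressing P. falciparum in infected red cells (2% hematocrit, 0.05% parasitemia final), exposed to compound two generations (96 h, 37 C, 5% CO2).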
Shiga toxin inh: A qHTS for Small Molecule Inhibitors of Shiga Toxin. Vero cells, Shiga toxin protein synthesis inhibition reporter. 290,000 compounds, 9.2% hits. inhibition, % at 38.7 µM; in the data active = inhibition mostly above about 28%, no sharp cut-off; inactive = mostly below about 43%; note: 0% is about no effect
Pf growth 48h: Primary qHTS for delayed death inhibitors of the malarial parasite plastid, 48 hour incubation; P. falciparum luciferase growth in erythrocytes, 48 h; Potency, µM (titrated, usually from 28.7 µM), for inactives: at the highest dose activity change, negative = inhibition, hits mostly inhibitors; 310,000 compounds, 5.9% hits; note: potency is the fitted concentration of half-maximal effect; % is set by controls: 0 for no effect and ±100 for the full control effect
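Here the parasites carry a stable luciferase gene and grow inside erythrocytes in Albumax-based RPMI medium with compound for one erythrocytic cycle. Activity is scored as loss of luminescent signal.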
The depositor's hits bear a star; ? = inconclusive; / = no result given; [ ] = remark or other dose. Unless noted, calls come from the whole dose curve; as a rule, active = well fitted inhibition curve with a large enough effect; inconclusive = small, poorly fitted or top-dose-only effect, or another doubt; inactive = no such curve, though single readings can be large or run the other way.

SMILES	SARS PLP yeast	CHX counter	NS1 function inh	Pf growth 96h	Shiga toxin inh	Pf growth 48h
O=C(COC(=O)c1cccc(Cl)c1)Nc1cc(Cl)ccc1Oc1ccccc1	10%	4	14%	20%	-3	4%
Cn1cc(-c2nc3ccccc3[nH]2)c2ccccc21	-11%	36*	-58%	16%	87*	?
COc1ccc(Oc2ccccc2C#N)cc1	0%	7	-3%	-17%[1.15 µM]	51	5%
O=C(O)CCC(=O)Nc1ccc(Br)cn1	-2%	-5	0%	/	-13	28%
CNc1nc(C)cc(C)c1S(=O)(=O)c1ccc(C)cc1	-2%	-1	-17%	3%	-3	5%
COC(=O)c1ccc(C2SCC(=O)N2Cc2ccccc2)cc1 (stereo not drawn)	-4%	-5	-7%	4%	-9	-21%
NNc1ccc(Cl)nn1	-1%	22*	-3%	?	24	-18%
COc1ccc(CNC(=O)c2ccc(Cl)c(S(=O)(=O)N3CCOCC3)c2)cc1OC	-3%	/	/	?	/	?
COc1ccc(N2C(=O)C(Cl)=C(Nc3ccc(OC)cc3OC)C2=O)cc1	-1%	44*	/	27%	31	11%
COc1ccc(/C=C/C(=O)Nc2ccc3nc4n(c(=O)c3c2)CCCC4)cc1	0%	-4	/	-14%	-14	?
Cc1c(/C=N/Nc2ccc([N+](=O)[O-])cn2)c2ccccc2n1Cc1ccccc1	-1%	20*	5%	25%	24	-1%
CCC(=O)N1CCN(c2ccc(NC(=O)c3ccc4c(c3)OCO4)cc2)CC1	5%	2	-6%	/	-12	/
CCOC(=O)/C=C/C(=O)OCC(=O)Nc1ccc(Cl)cn1	-22%	17	-157%	?	15	/
Cc1ccc(S(=O)(=O)Cc2ccc(C(=O)N3CCc4ccccc4C3)o2)cc1	-5%	-8	-4%	13µM*	-12	/
O=C(OC1Cn2c(=O)ccc(=O)n2C1)c1ccccc1	-10%	-3	-2%	0%	-4	11%
CCCCN1C=CC(=C2C(=O)c3ccccc3C2=O)C=C1	-6%	-15	/	?	-30	-73%
CC(C)COc1ccc(C(=O)N/N=C/c2ccoc2)cc1	-4%	27*	2%	5.9µM*	83*	0%
CC1CCCC(NC(=O)COC(=O)COc2cccc(F)c2)C1C (stereo not drawn)	-13%	/	/	/	/	/
CCCCCC(O)(c1ccc(OCC)cc1)C(CN1CCOCC1)c1ccccc1 (stereo not drawn)	-3%	0	2%	?	-3	2.1µM*
CCOC(=O)N1CCc2c(sc3nc(SC(C)C)n(N)c(=O)c23)C1	-3%	0	10%	12µM*	1	?
Cc1cc(C)nc(N/N=C/c2ccccc2OCc2ccc(Cl)cc2)n1	-34%	13	3%	?	41	-13%
c1ccc(C(c2ccccc2)c2noc(CN3CCC(c4ccncc4)CC3)n2)cc1	-1%	0	-2%	?	-18	10µM*
Cc1ccc(-c2cc(C(=O)NCc3ccccn3)no2)cc1	-11%	45*	-15%	-1%	85*	81%
O=C(c1ccc(S(=O)(=O)NCc2ccco2)cc1)N1CCCC1	0%	-1	/	-16%	-14	5%
Cc1cc(Cl)ccc1OCC(=O)NNC(=O)c1ccco1	-7%	35*	-6%	11%	35*	21%
CN(C)c1cccc(C(=O)NNC(=O)NC2CCCCC2)c1	7%	1	-6%	6.6µM*	-8	-2%
COC(=O)Cc1c(O)ccn(CCc2c[nH]c3ccccc23)c1=O	0%	-5	-3%	31%	-1	16%
Cc1cc(Cl)ccc1OCCCC(=O)NCCN1C(=O)S/C(=C\c2cccnc2)C1=O	3%	31*	12%	?	40	16%
N#CCC(=O)Nc1ccc(C(=O)OCC(=O)N=c2sccn2Cc2ccccc2Cl)cc1	3%	/	/	?	/	12µM*
